The full list was thinned out, with hits kept by preference.
FECH inh = inhibitors of human ferrochelatase, primary screen, biochemical, purified FECH, Ni-mesoporphyrin absorbance | Ferrochelatase, mitochondrial (Homo sapiens), P22830 | Ni-mesoporphyrin absorbance 550 nm | calls only at 10 µM (by protocol) | 20,000 compounds, 3.3% hits;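 active = enzyme reaction rate more than 3 SD below the solvent-only control wells on the same plate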;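 also: lower slope than DMSO wells means FECH inhibition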
Target sequence (P22830 whole entry, looked up): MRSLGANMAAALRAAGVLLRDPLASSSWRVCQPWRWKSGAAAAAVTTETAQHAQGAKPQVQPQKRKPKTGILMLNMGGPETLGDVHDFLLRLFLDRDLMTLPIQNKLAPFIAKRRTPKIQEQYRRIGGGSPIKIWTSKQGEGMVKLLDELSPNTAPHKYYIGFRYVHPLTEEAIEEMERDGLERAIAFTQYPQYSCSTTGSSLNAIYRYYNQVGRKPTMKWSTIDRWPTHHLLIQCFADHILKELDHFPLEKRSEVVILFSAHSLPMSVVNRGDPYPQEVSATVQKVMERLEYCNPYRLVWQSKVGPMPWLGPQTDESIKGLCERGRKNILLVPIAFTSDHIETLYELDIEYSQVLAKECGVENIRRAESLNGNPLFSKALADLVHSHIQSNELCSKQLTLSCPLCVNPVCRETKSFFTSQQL
* = called active by the depositor; i = inactive; + = active, no number.

SMILES | FECH inh
O=S(=O)(Nc1nc2n(n1)C(c1ccc(F)cc1)C=C(c1ccccc1)N2)c1ccccc1 (stereo not given) | i
CCC(C)NC(=O)Cn1c(=O)n(Cc2ccc(C(=O)NC)cc2)c(=O)c2cc(OC)c(OC)cc21 (stereo not given) | +
Cc1cccc(NCc2nc3nc4c(c(=O)n3[nH]2)CCC4)c1 | +
COc1ccc(S(=O)(=O)N2CCN(Cc3nc4cccnc4n3-c3ccccc3)CC2)cc1OC | +
Cc1ccc(OCCN(C)C(=O)C2(S(=O)(=O)c3ccccc3)CC2)c(C)c1 | i
COC(=O)CC1=CC(=O)N(CC(=O)Nc2cc(Cl)ccc2OC)c2ccccc2N1 | i
Cc1cc(NC(=O)c2ccccc2C(F)(F)F)n(-c2ncnc3c2cnn3-c2cccc(C)c2C)n1 | i
Cc1ccc(NCc2cc(=O)n3[nH]c(NCc4ccccc4)nc3n2)cc1 | i
COc1ccccc1NCc1nc2nc3c(c(=O)n2[nH]1)CCC3 | i
CN(CCCc1cnn(C)c1)C(=O)c1cn[nH]n1 | i
Cc1cccc(CN2CCCN(CC(=O)NC3CCCC3)S2(=O)=O)c1 | i
CCN(CC)CCCNC(=O)C1CCN(c2ccc(-c3ccccc3)nn2)CC1 | i
COc1ccccc1CNc1nc2nc(CN3CCN(c4ccccc4)CC3)cc(=O)n2[nH]1 | i
CCC(CC)C(=O)Nc1cc(C)nn1-c1ncnc2c1cnn2-c1cccc(Cl)c1 | +
CNC(=O)c1ccc(Cn2c(=O)c3cc(OC)c(OC)cc3n(CC(=O)N3CCCCC3C)c2=O)cc1 (stereo not given) | i
O=C(CN1CCN(Cc2ccccc2F)S1(=O)=O)Nc1ccc(F)c(Cl)c1 | i
COc1cccc(C(=O)N(Cc2nc3nc(C)cc(C)n3n2)c2cccc(C)c2)c1 | i
CCCc1cc(=O)n2[nH]c(CNc3cccc(C)c3)nc2n1 | +
COc1ccccc1Nc1nc(-c2nnc(-c3cccc(C)c3)o2)nc2ccccc12 | i
Cc1ccc(CN2CCN(C(=O)c3cnc4ccccn34)C(C)C2=O)cc1 (stereo not given) | i
O=C(CSCc1nc(-c2ccccc2)no1)Nc1ccccc1C(F)(F)F | i
Cc1ccc2nc(COc3cccc(NC(=O)c4ccc(Br)cc4)c3)cc(=O)n2c1 | i
Cc1nc(CC(=O)N(C)Cc2csc(-c3ccccc3)n2)cs1 | i
Cc1ccccc1CN1CCN(Cc2ccccc2C)S1(=O)=O | +
Cc1ccc(C2=CC(c3ccc(Cl)cc3)n3nc(NC(=O)c4ccccc4F)nc3N2)cc1 (stereo not given) | i
SMILES | FECH inh
CCN1C(SCC(=O)Nc2cc(Cl)c(OC)cc2OC)=NS(=O)(=O)c2ccccc21 | i
COc1ccc(NCc2cc(=O)n3[nH]c(NCc4ccc(F)cc4)nc3n2)cc1 | i
CCN1C(SCC(=O)NCc2ccc(C)cc2)=NS(=O)(=O)c2ccccc21 | +
CC(=O)Nc1ccc(-c2nc(-c3ccc4c(c3)Sc3ccccc3C(=O)N4C)no2)cc1 | i
Cc1cc(Nc2ccc(OC(=O)c3ccccc3F)cc2)n2nc(-c3cccnc3)nc2n1 | i
CSc1nc(NCCC2=CCCCC2)c(C#N)c(-c2ccccc2)n1 | +
Cc1ccc(CN2CCN(CC(=O)Nc3ccccc3F)S2(=O)=O)cc1 | i
Cc1nc2nc(-c3ccccc3)nn2c(Sc2ccccc2NC(=O)c2ccc(C(F)(F)F)cc2)c1C | i
NS(=O)(=O)c1ccc(CCNC(=O)CN2CCSc3ccccc32)cc1 | i
CC(=O)Nc1nc2n(n1)C(c1c(F)cccc1Cl)C=C(c1ccc(Cl)cc1)N2 (stereo not given) | i
Cc1noc(-c2ccc(S(=O)(=O)Nc3ccc(S(N)(=O)=O)cc3)s2)c1C | i
Nc1cncc(-c2cc(Cl)ccc2Cl)c1 | i
CCc1ccc(-n2c(Cc3nc(C)cs3)n[nH]c2=O)cc1 | i
COc1cc(F)c(-c2nccn2CCO)c(F)c1 | i
CCCc1cc(=O)n2[nH]c(CNc3ccc(Cl)cc3)nc2n1 | +
Cc1ccc(C2=CC(c3c(F)cccc3Cl)n3nc(NC(=O)c4ccc(Cl)cc4)nc3N2)cc1 (stereo not given) | i
c1cn(-c2ccc3cc[nH]c3c2)cn1 | i
Cc1cccc(OCC(=O)Nc2ccc(C)c(OCc3cc(=O)n4cccc(C)c4n3)c2)c1 | +
Cc1cc(C(=O)N2C[C@@H](N)C[C@H]2C(=O)NC(C)C)c(-c2ccccc2)o1 | i
COc1ccc(Nc2c(-c3ccc4c(c3)CCCC4)c(=O)c2=O)c(OC)c1 | +
CC(C)Cn1c(CNS(=O)(=O)c2cccc(Cl)c2)nc2cccnc21 | i
Cc1ccc(OCC(=O)Nc2cccc(OCc3cc(=O)n4cc(Cl)ccc4n3)c2)cc1C | i
O=c1cc(CN2CCCC2)nc2nc(NCc3ccc(F)cc3)[nH]n12 | i
CCn1ccnc1CNC(=O)c1ccc(C(C)N2CCCCC2)o1 (stereo not given) | i
CCc1c(C)nc2ncnn2c1Sc1ccccc1NC(=O)C1CC1 | +
CCN1CCc2c(sc(NC(=O)c3sc4ccccc4c3Cl)c2C(=O)OC)C1 | i

Screening data: PubChem BioAssay, Corson Lab, School of Medicine, Indiana University
